# Assay outcomes from PubChem.
# DT40 TDP1 no CPT: qHTS for Inhibitors of human tyrosyl-DNA phosphodiesterase 1 (TDP1): qHTS in cells in absence of CPT. DT40 Tdp1-/- hTDP1 cells, no CPT, ATP luminescence, 48 h. Potency, µM (series often up to 46.2 µM), for inactives: at the highest dose activity change, negative = growth inhibition, most hits filed as inhibitors. actives 15% (n = 420,000). AID 686978, 2013; note: potency is the fitted concentration of half-maximal effect; nearly all actives have a fitted effect of over 55% in size
#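 Stably hTDP1-transfected Tdp1-null chicken DT40 cells were treated with library compounds minus camptothecin and grown for at least 48 hr at 37 °C, after which cellular ATP was quantified by luminescence.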
# TDP1 cell CPT: growth inhibition of DT40 Tdp1-/-;hTDP1 cells with camptothecin (screen for TDP1 inhibitors). Potency, µM (top dose mostly 46.2 µM), without a hit: at the top dose activity change, negative = growth inhibition, usual class: inhibitors. chicken DT40 Tdp1-/-;hTDP1 cells + 20 nM CPT, ATP luminescence, 48 h. actives 12% (n = 420,000); note: potency is the fitted concentration of half-maximal effect; nearly all actives have a fitted effect of over 55% in size
#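 Chicken DT40 Tdp1-/- cells complemented with human TDP1, 400 cells/well, exposed to compounds plus 20 nM camptothecin for at least 48 h at 37 C; viability read as ATP content by CellTiter-Glo luminescence.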
# HT1080 IDH1KD tx: kills HT-1080 cells with IDH1 knockdown; HT-1080 IDH1 knockdown viability, ATP luminescence, 48 h; actives 2% (n = 360,000); Potency, µM (top dose mostly 46.1 µM), for the others: top-dose activity, negative = toxicity, usual class: cytotoxic;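 note: potency is the fitted concentration of half-maximal effect; 0% = DMSO wells and -100% = cell-free medium wells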
#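 CellTiter-Glo luminescence after 48 h compound exposure at 37 degrees C of IDH1-knockdown HT-1080 cells in 5% FBS RPMI. %Activity scaled between DMSO wells and cell-free media wells, with curves fitted and assigned curve classes.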
# HT1080-NT tox: kills 2HG-producing HT-1080-NT fibrosarcoma cells. HT-1080-NT fibrosarcoma viability, CellTiter-Glo ATP luminescence, 48 h. Potency, µM (series often up to 46.1 µM), inactives show at the highest dose activity, negative = less viability, actives largely listed as cytotoxic. actives 1.6% (n = 360,000);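 note: NT is the 2HG producing partner of a matched IDH1 knockdown line; potency is the fitted concentration of half-maximal effect; 0% = DMSO-treated cells and -100% = media-only wells without cells; nearly all actives have a fitted effect of over 55% in size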
#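 A 48-hour cytotoxicity screen used HT-1080-NT cells plated 2 hours before compound delivery. ATP-based CellTiter-Glo luminescence measured viability, normalized to DMSO and no-cell controls.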
# IL-1B inflam inh: blocks inflammasome-driven IL-1 beta release. actives 4.7% (n = 360,000). activity change, % at 57.5 µM. THP-1 LPS/ATP IL-1B secretion, AlphaLISA, 16 h; active compounds read low; in the data active = activity change below about -50%; inconclusive = mostly about -30% to -49%
#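 THP-1 cells pretreated 1 hr with compounds (up to 57.5 uM final), then stimulated with LPS (250 ng/mL final) plus ATP (1.25 mM final); secreted IL-1B measured by AlphaLISA after 16 hr, decreased signal indicating inhibition.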
# ELG1 repair inh: ELG1-dependent DNA repair inhibition; HEK293T ELG1-luciferase reporter, luminescence, 16 h; DNA damage induced by 5-fluorouridine; Potency, µM (top dose mostly 46.1 µM), for the others: top-dose activity change, negative = inhibition, usual class: inhibitors; actives 2.3% (n = 330,000); note: potency is the fitted concentration of half-maximal effect; nearly all actives have a fitted effect of over 55% in size
#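 Step one: seed 2,000 cells per well. Step two: pin-transfer compound or DMSO alongside 5-fluorouridine. Step three: incubate 16 hr, 37 °C, 5% CO2. Step four: add ONE-Glo, wait 30 min, read luminescence.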
# * marks the source's active call; other numbers are inactive results; i = inactive; ? = inconclusive; · = not tested or not shown; ! = not confirmed by another sample; [ ] = dose if it differs, or a comment. The list is not random: actives were taken first. Their share in the collection is about 19%. Unless noted, calls come from the whole dose curve; as a rule, active = well fitted curve in the direction sought with a large enough effect; inconclusive = small, poorly fitted or top-dose-only effect, or another doubt; inactive = no such curve, though single readings can be large; an effect the other way counts as inactive or inconclusive. Unless noted, % is set by controls: 0 for no effect and ±100 for the full control effect.
SMILES,DT40 TDP1 no CPT,TDP1 cell CPT,HT1080 IDH1KD tx,HT1080-NT tox,IL-1B inflam inh,ELG1 repair inh
COc1ccc(CC2(CO)CCN(S(=O)(=O)c3sccc3C)CC2)cc1,?,26µM*,-20%,3%,13,18µM*
COc1ccc(CN(C)C(=O)/C=C/c2ccc(S(=O)(=O)N3CCCCCC3)cc2)cc1,23µM*,?,-7%,-11%,?,?
CCCCCc1cc(=O)c2ccccc2o1,-7%,?,16%,4%,17,?
Cc1cccc(N2CCN(S(=O)(=O)c3cc(C(=O)Nc4ccc(Oc5ccccc5)cc4)ccc3F)CC2C)c1 (stereo unspecified),2.9µM*,2.1µM*,·,·,·,·
COc1ccc(CN2CCC3CC2c2cc(Cl)ccc23)cc1 (stereo unspecified),18µM*,18µM*,-1%,-7%,11,·
CC(C(=O)Nc1ccc(O)cc1C(=O)O)N1C(=O)/C(=C\c2cccs2)SC1=S (stereo unspecified),-21%,-5%,11%,2%,-2,-3%
CN(C)S(=O)(=O)N1CCCC(C(=O)c2ccc(-c3ccccc3)c(F)c2)C1 (stereo unspecified),15µM*,16µM*,?,-9%,-5,?
CCCCc1ncc(CN2CCC(CC3CCCCO3)(C(=O)OCC)CC2)[nH]1 (stereo unspecified),-27%,?,10%,16%,-4,7%
Cc1ccc(CNC(=O)NCc2ccccc2)cc1,0%,-13%,12%,13%,43,?
CC(C)Cn1c(SCC(=O)NC2CC2)nc2ccccc21,?,-1%,-3%,-1%,16,·
CN(C)CCCN(C(=O)c1ccco1)c1nc2ccc(F)cc2s1,?,-19%,-6%,-10%,-8,26%
CCOc1ccc(NC(=O)c2nnn(-c3ccc(F)c(Cl)c3)c2C)cc1,-26%,-26%,·,·,·,·
COCc1ccc(CN2CCOc3ccc(C4=CCCCC4)cc3C2)o1,?,3%[9.04 µM],·,·,·,·
O=C(Cc1c[nH]c2ccccc12)Nc1ccccc1N1CCOCC1,?,?,-11%,-7%,0,9%
COc1ccc(C(=O)NC(=S)NC(C)(C)C)cc1Br,23µM*,?,-5%,4%,-27,?
Cc1ccccc1S(=O)(=O)Cc1ccc(C(=O)N2CCN(c3ccccc3F)CC2)o1,?,?,-4%,-8%,13,-22%
CCOc1ccccc1C1CC(=O)Oc2c1c(=O)n(C)c1ccccc21 (stereo unspecified),17%,-1%,·,·,·,·
CCOC(=O)C1=C(COc2ccccc2)NC(=O)NC1c1ccc(Br)cc1 (stereo unspecified),16µM*,18µM*,0%,9%,?,-8%
CN1CCc2cc3c(cc2[C@@H]1[C@@H]1C(=O)Oc2c1ccc1c2OCO1)OCO3,-13%,-4%,·,·,·,·
CCCCNC(=O)C1(C)CCN1C(=O)c1ccc(F)c(C)c1 (stereo unspecified),?,-28%,14%,24%,-3,·
O=C(NNC(=S)Nc1ccc(F)c(Cl)c1)c1ccccc1Br,?,?,?,?,-62*,?
O=C(NC(=S)N1CCN(c2ccccn2)CC1)c1ccco1,-10%,1%,-2%,4%,1,1%
CCN(CC)c1sc(S(=O)(=O)c2ccccc2)nc1S(=O)(=O)c1ccc(C)cc1,15µM*,?,·,·,·,·
COC(=O)c1ccc(CNC(=O)C2CCC(=O)N(CCCc3ccccc3)C2)cc1 (stereo unspecified),?,13µM*,-4%,-4%,0,-14%
COc1ccc(C(=O)NCC(c2ccc(N(C)C)cc2)N2CCOCC2)cc1 (stereo unspecified),10µM*,7.3µM*,·,·,·,·
SMILES,DT40 TDP1 no CPT,TDP1 cell CPT,HT1080 IDH1KD tx,HT1080-NT tox,IL-1B inflam inh,ELG1 repair inh
CCN1CCN(c2ccc(NC(=O)c3ccc([N+](=O)[O-])o3)cc2Cl)CC1,0.52µM*,0.58µM*,13µM*,?,-107*,?
CC(=O)Nc1ccc(C(=O)N2CCCCC2c2cc(C(=O)Nc3ccccc3)no2)cc1 (stereo unspecified),-16%,-27%,7%,12%,-1,·
COc1ccc(C)cc1NC(=O)C1CCC(CNS(=O)(=O)c2ccc3c(c2)CCCC(=O)N3)CC1 (stereo unspecified),4.6µM*,9.2µM*,·,·,·,·
Cc1nc(NC(=O)CN2CC(C)OC(C)C2)sc1C(=O)N(C)C (stereo unspecified),-30%,32%,0%,20%,10,3%
COc1ccccc1NS(=O)(=O)c1ccc(C)c(C(=O)NC2CCN(Cc3ccccc3)CC2)c1,16µM*,21µM*,-15%,-12%,-57*,-12%
CC(/C=C/c1ccccc1F)=N\NC(=O)c1ccc(Cl)cc1,15µM*,15µM*,7.3µM*,4.6µM*,0,16%
CCC(O)CNC(=O)NC(=C(Cl)Cl)c1ccc(C)c(F)c1 (stereo unspecified),10µM*,?,-12%,-4%,-73*,?
S=C(Nc1ccc(N2CCOCC2)cc1)Nc1ccc2snnc2c1,?,-3%,-11%,1%,-10,6%
COc1cc(CNCCc2ccccc2)ccc1OCC(N)=O,-2%,-17%,6%,6%,-7,0%
O=C(Nc1ccc(O)cc1)c1ccc(NC(=O)c2cccs2)cc1,?,?,23µM*,9.2µM*,-28,?
CCN(CC(=O)Nc1ccc2c(c1)OCCO2)C(=O)C(C)Oc1ccc(F)cc1 (stereo unspecified),-30%,2%,5%,-1%,-8,·
O=C(CC(=O)Nc1ccccn1)Nc1ccccn1,6%,1%,0%,-4%,24,7%
O=C(CCc1ccccc1)N1CCCC(Nc2ccc(F)cc2)C1 (stereo unspecified),2%,-10%,2%,7%,0,-13%
COC(=O)C1(CC2CC(c3ccccc3)=NO2)CCN(C(=O)OC(C)(C)C)CC1 (stereo unspecified),21µM*,?,-2%,-5%,-9,·
CCn1cc(S(=O)(=O)NCCc2ccccc2OC)cn1,17%,-2%,-3%,-1%,-2,0%
